Our source for the Potency values is PubChem BioAssay (Tox21).

The nature of assay [1]: qHTS assay to identify small molecule antagonists of the thyroid receptor (TR) signaling pathway - cell viability counter screen (AID 743064). Also: nearly all actives have a fitted effect of over 50% in size. Also: potency is read from the fitted curve at half-maximal effect. In short, it runs like this:
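Same-well viability check: GH3.TRE-Luc cells stimulated with 1 nM T3 alongside test compound for 23.5 h, followed by CellTiter-Fluor fluorescence.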

Assay [2] can be described thus: qHTS assay to identify small molecule antagonists of the thyroid receptor (TR) signaling pathway (AID 743065). Also: nearly all actives have a fitted effect of over 55% in size. Also: potency is read from the fitted curve at half-maximal effect. In short, it runs like this:
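GH3.TRE-Luc rat pituitary cells carrying two TR response elements driving luciferase were plated for 4 h, given compound plus 1 nM T3 (final), and incubated 23.5 h at 37 C. ONE-Glo luminescence measured reporter inhibition; CellTiter-Fluor fluorescence tracked cytotoxicity.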

The subject of assay [3] is thyroid hormone receptor (rat, GH3 cells). Briefly: qHTS assay to identify small molecule agonists of the thyroid receptor (TR) signaling pathway (AID 743066; calls by dose curve).
Assay [4] can be described thus: qHTS assay to identify small molecule antagonists of the estrogen receptor alpha (ER-alpha) signaling pathway - cell viability counter screen (AID 743074; calls by dose curve;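 also: HEK293 cells carrying ER-alpha-UAS-bla reporter stimulated with 17beta-estradiol; nearly all actives have a fitted effect of over 45% in size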; also: potency is read from the fitted curve at half-maximal effect).
Assay [5] is described as follows: qHTS assay to identify small molecule antagonists of the estrogen receptor alpha (ER-alpha) signaling pathway using the BG1 cell line - cell viability counter screen (AID 743081).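 Also: compound given together with 17beta-estradiol as the ER stimulus; nearly all actives have a fitted effect of over 45% in size.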 Also: potency is read from the fitted curve at half-maximal effect.
Another assay deals with Aromatase (Homo sapiens) (UniProt P11511). Briefly: qHTS assay to identify aromatase inhibitors (AID 743083). Also: nearly all actives have a fitted effect of over 55% in size. Also: potency is read from the fitted curve at half-maximal effect.
Assay [6] deals with Estrogen receptor (Homo sapiens) (UniProt P03372). Description: qHTS assay to identify small molecule antagonists of the estrogen receptor alpha (ER-alpha) signaling pathway (AID 743069; active = well fitted curve in the direction sought with a large enough effect in the signal ratio in the repeat runs, not every such curve was filed as active; the % refers to the signal ratio). In outline: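 A 17beta-estradiol challenge was applied right after compound transfer to ER-alpha-UAS-bla HEK293 cells previously kept in charcoal-stripped serum. Plates stood 18 hr at 37C and 5% CO2; fluorescence was read following 2 hr FRET substrate loading at room temperature.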

Assay [7] shares this target. Description: qHTS assay to identify small molecule agonists of the estrogen receptor alpha (ER-alpha) signaling pathway (AID 743075; calls by dose curve;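 also: HEK293 GripTite cells with ER-alpha and UAS-driven beta-lactamase reporter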).
Assay [8] shares this target. Briefly: qHTS assay to identify small molecule agonists of the estrogen receptor alpha (ER-alpha) signaling pathway using the BG1 cell line (AID 743079). Also: nearly all actives have a fitted effect of over 20% in size.
Assay [9] is described as follows: qHTS assay to identify small molecule antagonists of the estrogen receptor alpha (ER-alpha) signaling pathway using the BG1 cell line (AID 743080; calls by dose curve;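 also: BG1 cells stimulated with 17beta-estradiol alongside compound; series mostly up to about 70 µM; nearly all actives have a fitted effect of over 25% in size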). In short, it runs like this:
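BG1-Luc-4E2 cells (endogenous full-length ER-alpha, 4xERE luciferase) hormone-starved 5 days in charcoal-stripped FBS, plated 4,000/well for 24 h, then compound plus 17beta-estradiol for 21.5 h at 37 C; ONE-Glo luminescence read.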

“And” between values parts separate entries of the source, which are not always exact repeats. Identical values can stand only once. Inconclusive results are not listed. More than one record can exist for a structure, and the calls need not agree. The source made the active and inactive calls. Unless noted, calls follow the shape of the dose curve; as a rule, active = well fitted curve in the direction sought with a large enough effect in the repeat runs; inconclusive = weak or mixed curves; inactive = no such curve, though single readings can be large; an effect the other way counts as inactive or inconclusive.

Sequence of Estrogen receptor (Homo sapiens) (P03372 whole entry, looked up): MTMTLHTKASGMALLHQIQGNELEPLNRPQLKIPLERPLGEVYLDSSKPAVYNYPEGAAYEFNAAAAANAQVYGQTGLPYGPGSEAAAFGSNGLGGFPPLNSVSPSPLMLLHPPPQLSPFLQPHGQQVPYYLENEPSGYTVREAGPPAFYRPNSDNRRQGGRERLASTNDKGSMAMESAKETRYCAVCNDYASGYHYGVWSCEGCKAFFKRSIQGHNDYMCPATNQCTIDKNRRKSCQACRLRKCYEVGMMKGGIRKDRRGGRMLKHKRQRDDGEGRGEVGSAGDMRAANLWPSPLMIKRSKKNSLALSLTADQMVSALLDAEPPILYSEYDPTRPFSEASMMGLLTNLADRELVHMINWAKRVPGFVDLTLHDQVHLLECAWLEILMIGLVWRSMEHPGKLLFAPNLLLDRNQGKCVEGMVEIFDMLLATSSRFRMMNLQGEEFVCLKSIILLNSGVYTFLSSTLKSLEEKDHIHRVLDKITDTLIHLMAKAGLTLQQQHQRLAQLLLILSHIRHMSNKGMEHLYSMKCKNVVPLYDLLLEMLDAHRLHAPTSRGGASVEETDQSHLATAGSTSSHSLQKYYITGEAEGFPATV
Sequence of Aromatase (Homo sapiens) (P11511 whole entry, looked up): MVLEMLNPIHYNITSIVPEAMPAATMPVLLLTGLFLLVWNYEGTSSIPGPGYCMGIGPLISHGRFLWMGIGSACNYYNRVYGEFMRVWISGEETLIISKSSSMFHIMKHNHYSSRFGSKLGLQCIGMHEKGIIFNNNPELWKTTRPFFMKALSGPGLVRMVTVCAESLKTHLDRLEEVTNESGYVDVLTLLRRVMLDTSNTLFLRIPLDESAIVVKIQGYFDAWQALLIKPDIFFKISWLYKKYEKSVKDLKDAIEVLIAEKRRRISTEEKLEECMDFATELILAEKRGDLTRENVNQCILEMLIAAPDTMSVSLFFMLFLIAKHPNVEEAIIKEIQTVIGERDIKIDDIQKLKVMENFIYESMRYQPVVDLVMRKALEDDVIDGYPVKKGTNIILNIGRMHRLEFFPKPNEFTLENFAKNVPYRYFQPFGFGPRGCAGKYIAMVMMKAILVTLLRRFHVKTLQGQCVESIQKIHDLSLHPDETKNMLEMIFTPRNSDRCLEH

On to `CCc1cnc(C2=NC(C)(C(C)C)C(=O)N2)c(C(=O)O)c1` (centres undefined), for which the Potency entry (in assay [1]; in assay [2]; in [3]; in assay [4]; in assay [5]; with Aromatase (Homo sapiens)) was “inactive” in each case.

Take `OCCCl`: the Potency result (in assay [1]; in assay [2]; in assay [3]; in assay [4]; in assay [5]; in the assay with Aromatase (Homo sapiens)) was “inactive” throughout.

Turning to `CCCCCl`, the Potency result (in assay [1]; in [2]; in assay [3]; in assay [4]; in assay [5]; with Aromatase (Homo sapiens)) was “inactive” in each case.

`CCCC[P+](CC)(CCCC)CCCC` (tested in a mixture with another compound): the Potency entry (in assay [1]; in assay [2]; in [3]; in assay [4]; in assay [5]; in the assay with Aromatase (Homo sapiens)) was “inactive” in each case.

As for `CN(C)C(=O)Nc1cccc(OC(=O)NC(C)(C)C)c1`, the Potency result in assay [1], in assay [3], in [6], in assay [4], in [7] and in assay [8] was “inactive” throughout. Further, the Potency entry (in [9]; in assay [5]; with Aromatase (Homo sapiens)) was “inactive” each time.

As to `CC1(C)[C@H](C(=O)O[C@H](C#N)c2cccc(Oc3ccccc3)c2)[C@@H]1C=C(Br)Br`, the Potency result (in [1]; in assay [2]; in [3]; in assay [5]; in the assay with Aromatase (Homo sapiens)) was “inactive” in each case.

Turning to `CC(C)CCON=O`, the Potency entry (in assay [1]; in assay [2]; in [3]; in [4]; in assay [5]; with Aromatase (Homo sapiens)) was “inactive” in each case.

`c1ccc2c(c1)-c1cccc3cccc-2c13`: the Potency entry (in assay [1]; in assay [2]; in assay [3]; in [4]; in assay [5]; with Aromatase (Homo sapiens)) was “inactive” in each case.

As for `Nc1cc(Cl)cc(C(=O)O)c1Cl`, the Potency result (in assay [1]; in [2]; in [3]; in assay [4]; in assay [5]; in the assay with Aromatase (Homo sapiens)) was “inactive” throughout.

With `Cc1ccc(N)c(C)c1`, the Potency entry (in [1]; in assay [2]; in assay [3]; in assay [4]; in assay [5]; with Aromatase (Homo sapiens)) was “inactive” throughout.

For the compound `C[CH2][Hg][S]c1ccccc1C(=O)O`, the Potency is 298 nM (active) and 273 nM (active) in assay [1]; 335 nM (active) and 243 nM (active) in [2]; 13.4 µM (active) and 12.3 µM (active) in [4]; 21.1 µM (active) and 17.2 µM (active) in assay [5]; 5.96 µM (active) and 1.09 µM (active) with Aromatase (Homo sapiens).

For `[Cl-].[Cl-].[Hg+2]`, the Potency in assay [1] is 1.33 µM (active) and 1.36 µM (active) and 243 nM (active); in assay [2], 841 nM (active) and 1.21 µM (active) and 193 nM (active); in assay [4], 24.4 µM (active); in assay [5] it was 54.2 µM (active) and inactive; in the assay with Aromatase (Homo sapiens) it was 13.3 µM (active) and 1.36 µM (active) and 15.4 µM (active).

`CCCCCCCCP(=O)(O)O`: the Potency result (in assay [1]; in [2]; in assay [3]; in assay [4]; in assay [5]; in the assay with Aromatase (Homo sapiens)) was “inactive” each time.

Turning to `CC(C)C1(C)N=C(c2ncccc2C(=O)O)NC1=O` (centres undefined), the Potency result in assay [2], in assay [3], in assay [6], in assay [4], in [7] and in assay [8] was “inactive” throughout. Further, the Potency result (in assay [9]; in assay [5]; with Aromatase (Homo sapiens)) was “inactive” in each case.

Take `OCCSSCCO`: the Potency result in assay [2], in [3], in assay [6], in assay [4], in [7] and in assay [8] was “inactive” throughout. Further, the Potency result (in assay [5]; with Aromatase (Homo sapiens)) was “inactive” each time.

On to `O=S(=O)(Cl)Cl`, for which the Potency result in assay [1], in assay [6], in assay [4], in assay [7], in assay [8] and in assay [5] was “inactive” each time. The Potency result with Aromatase (Homo sapiens) was “inactive”.

As for `Cc1nc(N(C)C)nc(OC(=O)N(C)C)c1C`, the Potency entry in [2], in assay [3], in [6], in [4], in [7] and in assay [8] was “inactive” in each case. Besides, the Potency result (in [5]; with Aromatase (Homo sapiens)) was “inactive” each time.

`CCNC(=O)NC(=O)/C(C#N)=N/OC`: the Potency result in assay [2], in assay [3], in assay [6], in assay [4], in assay [7] and in assay [8] was “inactive” each time. In addition, the Potency result (in [5]; with Aromatase (Homo sapiens)) was “inactive” in each case.

In the case of `Cc1ncc(C[n+]2csc(CCO)c2C)c(N)n1`, the Potency entry (in assay [1]; in assay [3]; in assay [4]; in assay [5]; with Aromatase (Homo sapiens)) was “inactive” throughout.

Consider `CCC[N+](CCC)(CCC)CCC`, for which the Potency result in assay [2], in assay [3], in assay [6], in assay [4], in [7] and in assay [8] was “inactive” throughout. For the same compound, the Potency result (in assay [5]; in the assay with Aromatase (Homo sapiens)) was “inactive” each time.

As for `Cc1cccc(C)c1NC1=NCCCS1`, the Potency result in assay [2], in assay [3], in assay [6], in assay [4], in [7] and in assay [8] was “inactive” in each case. The Potency result (in assay [9]; with Aromatase (Homo sapiens)) was “inactive” in each case.
